Assay outcomes deposited in PubChem BioAssay by National Center for Advancing Translational Sciences (NCATS).
Gal4-VP16 FLuc = VP16 counterscreen qHTS for inhibitors of ROR gamma transcriptional activity; Drosophila S2 Gal4-VP16 UAS-luciferase, luminescence, 20 h; Potency, µM (series often up to 53.6 µM), actives largely listed as inhibitors; actives 3.5% (n = 310,000);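 further: Gal4-VP16 expression switched on by copper sulfate through the metallothionein promoter; nearly all actives have a fitted effect of over 50% in size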
RORgamma inh = qHTS for inhibitors of ROR gamma transcriptional activity | Nuclear receptor ROR-gamma (Mus musculus), P51450 | Drosophila S2 Gal4-RORgamma UAS-luciferase reporter, 20 h | Potency, µM (highest dose often 53.6 µM), usual class: inhibitors | actives 5.4% (n = 310,000) | AID 2551, 2010; further: nearly all actives have a fitted effect of over 60% in size
Target sequence (P51450 whole entry, looked up, the tested form may be a part): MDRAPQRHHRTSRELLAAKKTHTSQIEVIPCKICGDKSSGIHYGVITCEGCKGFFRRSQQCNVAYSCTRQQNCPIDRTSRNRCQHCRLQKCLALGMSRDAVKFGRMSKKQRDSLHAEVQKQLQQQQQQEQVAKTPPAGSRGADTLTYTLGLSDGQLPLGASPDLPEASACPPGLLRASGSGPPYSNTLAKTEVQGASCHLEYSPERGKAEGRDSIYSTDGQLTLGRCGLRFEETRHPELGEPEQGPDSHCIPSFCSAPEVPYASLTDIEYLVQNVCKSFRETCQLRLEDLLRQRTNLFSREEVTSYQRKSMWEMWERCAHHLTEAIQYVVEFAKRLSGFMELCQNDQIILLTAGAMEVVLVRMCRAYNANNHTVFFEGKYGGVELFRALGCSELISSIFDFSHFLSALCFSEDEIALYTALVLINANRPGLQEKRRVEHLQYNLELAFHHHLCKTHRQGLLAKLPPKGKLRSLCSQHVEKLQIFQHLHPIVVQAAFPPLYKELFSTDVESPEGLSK
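Luciferase reporter read in Schneider cells carrying Gal4-RORγ (mouse) and UAS-Photinus luciferase; cells given compound 1 h before 700 uM copper sulfate induction, then incubated 20 h at ambient temperature.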
KinaseGlo FLuc = Counterscreen for Luciferase (Kinase-Glo TM) Inhibition; AID 1379, 2008; Potency, µM (highest dose often 38.3 µM), usual class: inhibitors; actives 0.28% (n = 200,000); Kinase-Glo luciferase, ATP luminescence, 8 min; Luciferin 4-monooxygenase (Photuris pensylvanica), Q27757; further: nearly all actives have a fitted effect of over 60% in size
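Luminescence was the read-out, taken after 8-minute incubation at ambient temperature. Luciferase turned over luciferin with 10 uM ATP in imidazole pH 7.2 buffer containing KCl, MgCl2, Tween 20 and BSA.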
A number is an active result; – = inactive; ? = inconclusive; · = no result given; [ ] = dose if it differs, or a comment. In the library only some 6.4% were active in any assay of this set; here they are far more common. The call rests on the fitted dose curve; in most records, active means well fitted curve in the direction sought with a large enough effect; inconclusive means small, poorly fitted or top-dose-only effect, or another doubt; inactive means no such curve, though single readings can be large; an effect the other way counts as inactive or inconclusive.

SMILES	Gal4-VP16 FLuc	RORgamma inh	KinaseGlo FLuc
O=C(Cc1cccc(F)c1F)NC1CCCN(Cc2ccc(Cl)cc2)C1 (stereo not given)	–	–	·
CCC(c1nnc(SCC(=O)Nc2ccc(C(N)=O)cc2)n1Cc1ccccc1)N(C)C (stereo not given)	–	–	·
Oc1c(C(c2cccs2)N2CCN(c3ccccc3)CC2)ccc2cccnc12 (stereo not given)	7.94µM	5.01µM	–
CCCn1c(/C=C/c2ccccc2)nc2ccccc21	?	5.62µM	–
COC(=O)C1=C(C(=O)OC)[C@@H]2N(C)c3ccccc3[C@@]23C[C@@H](C(=O)OC)N(S(=O)(=O)c2ccc4c(c2)OCCN4C)C3=N1	·	·	–[7.66 µM]
S=C(Nc1ccccc1)Nc1ccccc1C#Cc1ccccc1	?	11.2µM	–
O=C(CCNC(=O)c1ccc(Br)cc1)Nc1nccs1	–	–	–
O=C(/C=C/c1cccs1)c1ccc([N+](=O)[O-])cc1	–	–	·
COc1ccccc1NC(=O)CC(=O)c1ccccc1	–	–	·
COC(=O)c1nnn(-c2ccsc2C(=O)OC)c1C(=O)OC	–	–	–
O=C(NNS(=O)(=O)c1ccccc1[N+](=O)[O-])c1cccnc1	–	–	·
CC(=O)Nc1cccc2c1C(=O)N(c1ccccc1OC(C)=O)C2=O	–	–	–
CCN=C1SC(CC(=O)NC(C)c2ccccc2)C(=O)N1CC (stereo not given)	–	–	–
COc1ccc(-n2c(=O)c(-c3ccccc3)nc3cncnc32)cc1	–	–	·
Fc1ccc2[nH]c3c(NCCN4CCOCC4)ncnc3c2c1	12.6µM	?	–
O=C(N/N=C/C=C\c1ccccc1[N+](=O)[O-])c1ccccn1	–	?	–
Cc1ccc(C(=O)Nc2ncc3c(Cl)cccc3n2)cc1	4µM	3.2µM	11µM
CSCC[C@H](NC(=O)OC(C)(C)C)c1nnc(SCC=C(C)C)o1	–	11.2µM	–
COc1ccc(Cl)cc1C(Nc1cccnc1)c1ccc2cccnc2c1O (stereo not given)	2.24µM	1.12µM	·
COC(=O)CCCC(=O)N1CCC(CCC(=O)NC2CC2)CC1	–	–	·
O=C(CN1CCN(S(=O)(=O)c2ccc(Br)cc2)CC1)N/N=C/c1ccc(Br)s1	8.91µM	6.31µM	–
CCn1c(SCC(O)c2ccccc2)nnc1-c1ccccc1 (stereo not given)	–	–	–
O=S1(=O)CC/C(=N\O)c2ccccc21	–	?	–
CSc1ccc(/C=N\Nc2nncn2N)cc1	?	–	·
O=c1[nH]c(SCc2nc3ccccc3n2Cc2ccccc2)nc2ccccc12	?	4.47µM	–
SMILES	Gal4-VP16 FLuc	RORgamma inh	KinaseGlo FLuc
COc1ccc(S(=O)(=O)N2CCNC(=O)CC2)cc1	–	–	·
COc1ccc(-n2c(SCC(=O)Nc3ccccc3)nc(O)cc2=O)cc1	–	–	·
C=CCN=C1CC(C)(C)C(C(=O)OC)C(O)=C1C(=O)CCC (stereo not given)	–	–	–
CCOc1ccc(NC(=O)c2ccncc2)cc1	–	–	–
CCC1CCCCN1C(=O)CCS(=O)(=O)c1ccc2c(c1)CCN2C(C)=O (stereo not given)	–	–	·
CCCCCc1ccc(C)cc1O	?	–	·
COc1ccc(NC(=S)N(CCCN2CCOCC2)C(C)c2cc3ccccc3o2)cc1 (stereo not given)	–	10µM	–
CC(C)CC(=O)Nc1ccc(-c2nc3ccccc3c(=O)o2)cc1	–	–	–
COc1ccccc1/C=C1\SC(=S)N(CCC(=O)N2CCCCC2CCO)C1=O (stereo not given)	–	?	·
CC(CCc1ccccc1)NC(=O)CC(C)c1ccccc1 (stereo not given)	–	?	·
CC1(C)OC(=CC=Nc2ccc(Cl)cc2)OC1(C)C	–	–	·
COCCCNC(=S)NCCc1ccc(F)cc1	?	10µM	·
CCOC(=O)C1=C(C)NC(C)=C(C(=O)OCC)C1c1ccccc1C=CC(=O)OC(C)(C)C	?	–[10 µM]	·
O=C(O)CCN1C(=O)C(=C2CCCCCC2)SC1=S	–	?	–
O=C(Oc1ccccc1)N1CCC2(CC1)CN(c1ccccn1)C2	–	–	–
CC1(C)ON(C2CCCCC2)[C@H]2c3nc4ccccc4n3C[C@H]21	–	14µM	·
COc1ccc(CC(=O)Nc2ccc(-c3cn4cccc(C)c4n3)cc2)cc1OC	–	–	–
COCCNC(=O)c1ccc(N2CC3CC(C2)c2cccc(=O)n2C3)c(NC(=O)c2ccc(Br)o2)c1 (stereo not given)	–	–	·
N#Cc1cccc(NC(=O)N2CC3(CCN(C(=O)c4ccco4)CC3)C2)c1	–	–	–
CCc1c(C)nc2ncnn2c1NCCc1ccc(Cl)cc1	11µM	?	–
NCC(O)CN1CCN(Cc2ccccc2)CC1 (stereo not given)	–	–	·
O=C(NC1=C(NC2CCS(=O)(=O)C2)C(=O)c2ccccc2C1=O)c1ccccc1 (stereo not given)	?	13µM	–
O=C(CSc1nccn1-c1ccccc1)c1ccc(Cl)cc1	–	?	–
Oc1ccc2ccccc2c1C=Nc1ccccc1Br	–	13µM	·
CC(=O)NC1(C(F)(F)F)C(=O)N(Cc2ccccc2)C2=C1C(=O)CC(C)(C)C2 (stereo not given)	–	–	–
SMILES	Gal4-VP16 FLuc	RORgamma inh	KinaseGlo FLuc
O=C(CSc1nnc(SCc2ccc(Cl)cc2)s1)N/N=C/c1c[nH]c2ccccc12	8.91µM	11.2µM	–
CCN(CC)S(=O)(=O)c1cccc(-c2nnc(C(=O)c3ccc(C(F)(F)F)cc3)o2)c1	–	–	–
COc1ccc(C(=O)/C=C/c2ccc(OC)cc2OC)c(O)c1	–	0.79µM	·
N#CCCN1C(=O)C2(OCCO2)c2ccccc21	–	–	·
O=C(Cn1nc2ccccc2n1)N/N=C/c1cc([N+](=O)[O-])ccc1O	1.41µM	?	–
O=C(NC(=S)Nc1ccccc1N1CCOCC1)c1ccc(-c2cc(Cl)ccc2Cl)o1	2.5µM	0.89µM	–
Cc1sc2ncnc(N3CCCCC3)c2c1C	–	–	–
Nc1ccccc1C(=O)NNC1=C(C(=O)C(F)(F)F)CCC1	?	7.1µM	·
O=C(COC(=O)c1cccc(S(=O)(=O)N2CCCC2)c1)NCc1ccccc1	–[10 µM]	–	–
COc1ccc2oc(C(=O)Nc3ccc(S(=O)(=O)N(C)C4CCN(C)CC4)cc3)c(C)c2c1	–	–	·
CCOc1cc(CNc2ccc(CNc3ncn[nH]3)cc2)ccc1OCc1ccccc1	–	–	–
C=CSc1sc(Cl)c(N2CCOCC2)c1[N+](=O)[O-]	–[10 µM]	–	–
